Consider 51 compounds from ChEMBL document CHEMBL4513216, “Probing the Open Global Health Chemical Diversity Library for Multistage-Active Starting Points for Next-Generation Antimalarials” (ACS Infect Dis, 2020).

The structures appear in SMILES notation. Screen size: about 69,000 compounds; about 8,600 (12%) showed an effect of 50% or more. Many of the other results were omitted from the sample, so strong results are more common in it than they were.

For the assay, the system named is Plasmodium berghei. Kind of assay: Screen against P. berghei liver stage (PbLuc), transformed with Luciferase, at 10uM. The format is functional, HepG2. The note with it: tested at 10 uM.
In the case of `CN1C(=O)COc2ccc(NC(=O)CCc3nc4cccnc4[nH]3)cc21`, the INHIBITION is recorded as 39.7%.

Turning to `CC(C)c1ccc(O)c(C(=O)N2CCN(Cc3cscn3)CC2)c1`, the INHIBITION is listed as 54.9%.

In the case of `CC(C)OCCC(=O)NCC(O)c1c(Cl)cccc1Cl` (stereo unspecified), the INHIBITION was 17.8%.

In the case of `Cc1ccn(-c2ccccc2NCc2cccnc2C)n1`, the INHIBITION worked out at -11.8%.

With `COCCN1CCO[C@@H]2CN(Cc3ccc(C)o3)C[C@@H]2C1`, the INHIBITION came out at -0.554%.

As for `Cc1cnc2[nH]c(C(F)(F)F)c(CN3CCOCC3)c2c1`, the INHIBITION is reported as -0.232%.

In the case of `Nc1nc2cn(C3CCCC3)c(=O)c-2c[nH]1`, the INHIBITION is on record as 51.8%.

On to `COc1ccc(CN2CCCn3cnc(COC(C)C)c3C2)cc1`, for which the INHIBITION is reported as 56.7%.

In the case of `COC(=O)Cn1c(=O)[nH]c2cn(-c3ccc(Br)cc3)c(=O)n21`, the INHIBITION is reported as -38.6%.

Take `CCc1cc(NCCCOC2CCN(C)CC2)ncn1`: the INHIBITION is given as 25.5%.

As for `O=C(CCC(=O)N1CCCC1c1ccsc1)N1CCOCC1` (stereo unspecified), the INHIBITION was 7.24%.

For `Cc1cccc(C(=O)N2CCN(c3ccc(-n4cccc4)nn3)CC2)c1`, the INHIBITION was determined as 51.5%.

Take `Cc1cc(C)n(CC(=O)NC(Cc2ccsc2)c2ccccn2)c(=O)n1` (stereo unspecified): the INHIBITION is 54%.

`CN(Cc1cccnc1)C1CCCN(Cc2noc(C3CC3)n2)C1` (stereo unspecified): the INHIBITION is listed as 57.45%.

For `Nc1nccc(C2CCN(CC3CC3)C2)n1` (stereo unspecified), the INHIBITION was 20.2%.

For the compound `Cc1csc(CNC(=O)Nc2ccc3c(c2)OCO3)n1`, the INHIBITION was found to be -51.9%.

As for `O=C(c1cnccn1)N1CCO[C@H]2[C@H](OCc3cccnc3)CC[C@@H]21`, the INHIBITION is given as 7.31%.

Consider `CNC(=O)CCc1cc(C2CCN(c3cnccn3)CC2)nc(C)n1`, for which the INHIBITION is recorded as 15.85%.

Regarding `Cc1nnc(SCc2cc(=O)n3c4c(sc3n2)CCCC4)[nH]1`, the INHIBITION was determined as 25.8%.

Consider `O=C(COC1CCCC1)NC(C(=O)Nc1cc[nH]n1)c1ccccc1` (stereo unspecified), for which the INHIBITION amounted to 62.6%.

For the compound `O=C(c1cccc(-c2ccc(F)cc2)c1)N1CCCC(O)(CO)CC1` (stereo unspecified), the INHIBITION is -122%.

For the compound `CCSc1ncc(CN2CCN(c3nc(C)cnc3C)CC2)cn1`, the INHIBITION is given as -50.8%.

Consider `CNc1nc2c(s1)C(c1c(F)cccc1Cl)CC(=O)N2` (stereo unspecified), for which the INHIBITION is 3.95%.

`CC(C)NC(=O)N1CC[C@@H]2CN(Cc3ccccc3)S(=O)(=O)[C@@H]2CC1`: the INHIBITION is reported as 31.8%.

On to `CN1CCCCc2c1nc1c(c2N)CCCC1`, for which the INHIBITION was found to be 53.3%.

As for `COCc1cc(NCC(F)(F)F)n2nccc2n1`, the INHIBITION came to 7.24%.

Take `O=C(CO)N1CCCC2(CCC(=O)N(CC3CC3)C2)C1` (stereo unspecified): the INHIBITION was 33%.

Regarding `CS(=O)(=O)NCCC1CCCN(Cc2ccccc2F)C1` (stereo unspecified), the INHIBITION was 43.1%.

Consider `CC(C)(CO)Nc1cc(-c2ccccc2)ncn1`, for which the INHIBITION is reported as 29.3%.

Turning to `CN(Cc1cnn(C)c1)C1CCCN(Cc2noc(C3CC3)n2)C1` (stereo unspecified), the INHIBITION stood at 14.9%.

On to `CC(=O)N1CCC2(C1)c1ccccc1S(=O)(=O)N2Cc1ccccc1` (stereo unspecified), for which the INHIBITION is recorded as 6.72%.

As for `Cc1cc2nc(SCC(=O)N3CCCC3)n(Cc3ccco3)c(O)c-2n1`, the INHIBITION is listed as 34.2%.

Turning to `Cc1cc(C)n(C2CN(CCc3ccccn3)C2)n1`, the INHIBITION turned out to be 28.2%.

Regarding `O=C(CCOc1ccccc1F)N1CCCC(n2cncn2)C1` (stereo unspecified), the INHIBITION worked out at 36.065%.

Take `Cc1nc(C)n(CC2CCCN(CCc3ccncc3)C2)n1` (stereo unspecified): the INHIBITION is 24%.

As for `CCOc1ccc(Oc2cc(N)ccn2)cc1`, the INHIBITION was found to be -55.5%.

For `CC(C)OCCCNC(=O)CS(=O)(=O)Cc1cccc(Cl)c1`, the INHIBITION is listed as -63.3%.

In the case of `C1CN(CC2CC2)C(COCC2CC2)c2nnn(CC3CC3)c21` (stereo unspecified), the INHIBITION is on record as 15.6%.

For `O=C(NCCc1noc(C2CCCO2)n1)c1cn2ccsc2n1` (stereo unspecified), the INHIBITION is listed as 39.9%.

In the case of `Cc1cc(CNC(=O)Cc2c(C)nc3cc(=O)[nH]n3c2C)no1`, the INHIBITION is reported as 31.1%.

Take `Cc1nc(-c2cccc(N3CCC(NC4CCOCC4)CC3)c2)cs1`: the INHIBITION is listed as 37.7%.

Regarding `O=C(c1ccoc1)N1CCC(NCc2cccnc2)CC1`, the INHIBITION stood at 10.2%.

As for `Cc1ncc(CN2CCC(n3cc(-c4ccc(F)cc4)nn3)CC2)cn1`, the INHIBITION stood at 53.8%.

Take `COCCN(CCOC)c1ncc(C#N)cc1Cl`: the INHIBITION was -2.39%.

Regarding `CNc1cncc(C2CCCN2c2cc(C)ncn2)n1` (stereo unspecified), the INHIBITION was found to be 52%.

For the compound `CNC(=O)[C@@H]1COC[C@H]2CN(C(=O)c3ccc(C)c(F)c3)C[C@H]21`, the INHIBITION is on record as 31.9%.

For `CC(C)(C)n1cc(C2=CCN(CCN3CCCCCC3)CC2)cn1`, the INHIBITION is listed as 0.734%.

With `Cc1ccccc1C(=O)NC[C@@H]1CCN(C(=O)c2cccn2C)C[C@H]1O`, the INHIBITION is listed as 17.4%.

Turning to `CC(C)(C(=O)N1CCCC(OCc2cccnc2)C1)n1cccc1` (stereo unspecified), the INHIBITION was 23.1%.

On to `Cc1cc(NC(=O)CN2CCc3c(nc(C(C)C)n3C)C2)on1`, for which the INHIBITION worked out at -21.2%.

For the compound `CCOc1nnc(CN(CC)CC(=O)Nc2c(F)cccc2F)s1`, the INHIBITION turned out to be 69.1%.
